PLC-beta3 inh: PLC-beta3 (human) inhibition, primary screen; Q01970; Purified PLC-beta3, fluorogenic substrate, fluorescence; inhibition, % at 12.2 µM; 370,000 tested, 0.18% active; in the data active = inhibition above about 11%;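 note: 0% = median of compound wells on plate and 100% = full blocker control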
ADAM17 inh: inhibits human ADAM17 | recombinant ADAM17, EDANS/DABCYL FRET peptide cleavage | P78536 | 370,000 tested, 0.83% active | inhibition, % at 6.95 µM | AID 720648;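 active = inhibition above the mean of compounds lying between control limits plus 3 SD, set per campaign, cut at about 8.5% in these data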;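 note: 0% = DMSO-only wells as the low control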
ADAM10 inh: inhibitors of human ADAM10 | O14672 | inhibition, % at 7 µM | recombinant ADAM10, EDANS/DABCYL FRET peptide cleavage, 3 h | 370,000 tested, 0.62% active;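 active = inhibition above a per-campaign cutoff equal to the mean of compounds falling between control-based bounds plus 3 SD, cut at about 20% in these data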;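 note: 0% = DMSO wells while the 100% control is not disclosed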
PLC-gamma1 inh: PLC-gamma1 (human) inhibition, primary screen; P19174; purified PLC-gamma1, fluorogenic substrate, fluorescence; inhibition, % at 12.2 µM; 370,000 tested, 0.84% active; AID 720700; in the data active = inhibition above about 9.5%
Target sequence (P19174 whole entry, looked up): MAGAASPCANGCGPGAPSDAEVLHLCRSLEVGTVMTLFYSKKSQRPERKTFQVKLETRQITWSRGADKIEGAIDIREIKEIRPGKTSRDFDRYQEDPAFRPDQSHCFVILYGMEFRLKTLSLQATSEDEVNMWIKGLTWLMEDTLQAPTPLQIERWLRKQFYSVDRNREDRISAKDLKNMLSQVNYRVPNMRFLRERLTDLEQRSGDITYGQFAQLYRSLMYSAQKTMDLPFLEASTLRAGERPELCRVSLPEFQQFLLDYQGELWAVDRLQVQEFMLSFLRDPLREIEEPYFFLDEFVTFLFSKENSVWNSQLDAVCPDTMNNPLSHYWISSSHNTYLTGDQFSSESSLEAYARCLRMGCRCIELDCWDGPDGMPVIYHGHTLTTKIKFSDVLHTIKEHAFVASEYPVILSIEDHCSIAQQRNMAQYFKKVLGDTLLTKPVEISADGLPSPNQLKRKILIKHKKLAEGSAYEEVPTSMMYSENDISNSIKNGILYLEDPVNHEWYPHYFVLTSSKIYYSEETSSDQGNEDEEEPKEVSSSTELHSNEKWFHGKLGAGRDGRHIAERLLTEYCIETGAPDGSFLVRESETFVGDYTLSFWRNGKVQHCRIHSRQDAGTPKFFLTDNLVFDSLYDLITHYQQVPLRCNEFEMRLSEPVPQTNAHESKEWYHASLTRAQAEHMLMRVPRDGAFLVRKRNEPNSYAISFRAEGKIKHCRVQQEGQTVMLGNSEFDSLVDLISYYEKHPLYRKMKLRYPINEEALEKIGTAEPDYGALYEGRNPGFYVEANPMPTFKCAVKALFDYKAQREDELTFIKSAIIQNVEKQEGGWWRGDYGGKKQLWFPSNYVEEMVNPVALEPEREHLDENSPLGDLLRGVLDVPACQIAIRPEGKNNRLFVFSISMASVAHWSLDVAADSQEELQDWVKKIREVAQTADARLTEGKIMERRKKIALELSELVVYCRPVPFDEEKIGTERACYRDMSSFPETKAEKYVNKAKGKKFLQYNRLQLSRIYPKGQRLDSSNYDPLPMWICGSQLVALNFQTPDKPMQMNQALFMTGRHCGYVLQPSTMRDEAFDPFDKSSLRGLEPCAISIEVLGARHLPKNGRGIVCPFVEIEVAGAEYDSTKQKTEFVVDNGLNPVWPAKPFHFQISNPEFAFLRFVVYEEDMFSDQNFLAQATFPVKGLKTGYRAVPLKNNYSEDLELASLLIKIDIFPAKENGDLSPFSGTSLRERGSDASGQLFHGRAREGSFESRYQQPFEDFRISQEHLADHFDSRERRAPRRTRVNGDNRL
proKLK7 act: activates the human kallikrein-7 zymogen | purified proKLK7, EDANS-DABCYL substrate fluorescence; 100% is mature enzyme control, 0% vehicle | P49862 | 370,000 tested, 0.9% active | activation, % at 7 µM;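 active = activation above the mean of all tested compounds plus 3 SD, computed per campaign excluding outliers beyond control limits, cut at about 13% in these data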
proKLK7 act conf: confirmation of human kallikrein-7 zymogen activators. AID 686949. 3,200 tested, 68% active. purified proKLK7, EDANS-DABCYL substrate fluorescence; scaled: vehicle 0, mature enzyme 100. shares compounds with proKLK7 act. activation, % at 7 µM;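 active = activation, as change over the incubation, above the mean of all tested compounds plus 3 SD, cut at about 13% in these data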
EDANS interfere: fluorescence interference counter-screen for KLK7 activators; 3,200 tested, 80% active; shares compounds with proKLK7 act; activation, % at 7 µM; EDANS-DABCYL substrate fluorescence interference, no enzyme, 4 h; solvent 0%, active enzyme control 100%;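 active = activation above the all-compound mean plus 3 SD, ignoring values outside control-based bounds, cut at about 4.8% in these data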;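 note: value is the 4 h activation minus the activation read at time zero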
* = called active by the depositor; i = inactive; x = no result shown. Sampled rows, rich in hits. Any-hit rate of the full collection: about 2.9%.

SMILES	PLC-beta3 inh	ADAM17 inh	ADAM10 inh	PLC-gamma1 inh	proKLK7 act	proKLK7 act conf	EDANS interfere
Cc1cc(N2CCN(C)CC2)n2cc(-c3ccc(F)cc3)nc2n1	-491	-223	i	-378	32*	6	6.5*
COc1ccccc1NC(=O)c1cccs1	5	0	7	5	1	x	x
CC(C)(C)OC(=O)C[C@@H]1C/C=C\C[C@@H](CC(=O)N(CCO)Cc2ccccc2)C(=O)NCCOC1=O	1	0	-1	1	1	x	x
Cc1oc2cc3oc(=O)c(CCC(=O)NCCCC(=O)O)c(C)c3cc2c1C	-486	-114	-371	-383	14*	24*	22*
COc1ccc2c(c1)C(=O)N(Cc1ccccc1)C(=O)C2(C)C	-23	-14	-45	-10	-2	x	x
CC1(C(=O)NS(=O)(=O)c2ccc(Cl)cc2)CCN1C(=O)c1ccccc1CCc1ccccc1 (stereo not drawn)	-7	1	-17	-2	0	x	x
CCOc1ccccc1C(=O)Oc1ccc2ccc(=O)oc2c1	i	-272	i	i	190*	305*	248*
CC(C(=O)N(C)C)N1c2cccc3cccc(c23)S1(=O)=O (stereo not drawn)	-152	-36	-153	-111	8	x	x
C=CCNc1nc(N)c([N+](=O)[O-])c(NCCO)n1	-1	1	1	8	0	x	x
CCOc1cc2[nH]c(=S)n(CCOC)c(=O)c2cc1OCC	4	-1	3	3	0	x	x
CCOC(=O)c1nn(-c2ccc(C)cc2)cc1O	-6	-3	-9	-4	-2	x	x
O=C(Oc1ccc(/C=N/NC(=O)c2ccccc2O)cc1)c1ccccc1	-19	-5	5	-16	0	x	x
Cc1c(O)ccc2c(CC(=O)N[C@@H](Cc3ccccc3)C(=O)O)cc(=O)oc12	i	i	i	i	36*	65*	61*
Cc1ccc(-c2nnc(SCC(=O)Nc3ccc(-c4nc5ccc(C)cc5s4)cc3)n2Cc2ccco2)cc1	-21	-22	-76	-19	104*	94*	116*
O=c1cc(CN2CCc3ccccc32)c2ccc(O)cc2o1	-183	-127	-401	-178	19*	41*	45*
O=C(c1ccco1)N1CCN(C(=O)c2cc3c(s2)-c2ccccc2OC3)CC1	i	i	i	i	23*	4	-67
Cn1c(SCC(=O)Nc2ccc(C(=O)O)cc2)nnc1-c1ccccn1	-2	-3	-10	2	0	x	x
Cc1ccc(CN2CCCCC(NC(=O)C(C)(C)C)C2=O)cc1 (stereo not drawn)	-1	-2	-2	0	0	x	x
Cc1cc(C)[n+](-c2ccc(F)cc2)c2[nH]c(=O)[nH]c(=O)c12	i	i	i	i	38*	63*	68*
O=C(NCc1ccncc1)c1csc([C@@H]2C[C@H](O)[C@@H](CO)O2)n1	9	4	14	6	0	x	x
O=C(c1cc2c(=O)n3ccccc3nc2s1)N1CCN(Cc2ccccc2)CC1	i	i	i	i	25*	-76	-93
COc1ccc(-c2c(C)oc3c(CN4CCN(C)CC4)c(O)ccc3c2=O)cc1	i	i	i	i	59*	40*	50*
Cc1ccc(S(=O)(=O)C[C@@H]2OC[C@H](C(C)C)N2S(=O)(=O)c2ccc(C)cc2)cc1	2	4	4	1	1	x	x
S=C(Nc1ccccc1)OC1CCC12CCC(c1ccccc1)CC2 (stereo not drawn)	-1	4	5	3	0	x	x
COC(=O)CCCCCN1C(=O)/C(=C\c2ccncc2)SC1=S	-6	1	5	2	0	x	x
N#Cc1c(N)n(-c2ccc(C(=O)O)cc2)c2nc3ccccc3nc12	i	i	i	i	69*	79*	79*
Cc1ccc2c(c1)-c1c(cnn1CC(=O)NCCc1ccc(O)cc1)CO2	5	-2	-5	2	0	x	x
COC(=O)[C@]12C[C@H](CC(=O)N3CCCC3)C(=O)N(Cc3ccc4c(c3)OCO4)C1=C[C@H](C(C)C)O[C@@H]2C1CC1	2	2	6	3	0	x	x

Source: PubChem
